Compound activity from PubChem.
POLI inh: DNA polymerase iota (human) inhibition; Potency, µM (top dose mostly 115 µM), inactives show at the top dose activity, negative = inhibition, usual class: inhibitors; Q9UNA4; AID 588590; Pol iota fluorescent replication assay, 10 min; actives 1% (n = 390,000); further: potency means the concentration at half of the fitted maximal effect
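Fluorescent replication assay read twice, at 0 min and 10 min after adding 50 nM (final) substrate. Enzyme (10 nM) and compounds were first incubated 15 min at room temperature; enzyme-free buffer wells were negative controls.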
WRN helicase inh: blocks human WRN helicase | WRN helicase unwinding, fluorescent forked duplex, kinetic | Potency, µM (titrated, usually from 114 µM), for the others: top-dose activity change, negative = inhibition, hits mostly inhibitors | actives 0.46% (n = 360,000) | AID 651768; further: potency means the concentration at half of the fitted maximal effect; on the % scale 0 is the no-effect control and ±100 the full control effect; nearly all actives have a fitted effect of over 55% in size
Target sequence (Q14191 whole entry, looked up): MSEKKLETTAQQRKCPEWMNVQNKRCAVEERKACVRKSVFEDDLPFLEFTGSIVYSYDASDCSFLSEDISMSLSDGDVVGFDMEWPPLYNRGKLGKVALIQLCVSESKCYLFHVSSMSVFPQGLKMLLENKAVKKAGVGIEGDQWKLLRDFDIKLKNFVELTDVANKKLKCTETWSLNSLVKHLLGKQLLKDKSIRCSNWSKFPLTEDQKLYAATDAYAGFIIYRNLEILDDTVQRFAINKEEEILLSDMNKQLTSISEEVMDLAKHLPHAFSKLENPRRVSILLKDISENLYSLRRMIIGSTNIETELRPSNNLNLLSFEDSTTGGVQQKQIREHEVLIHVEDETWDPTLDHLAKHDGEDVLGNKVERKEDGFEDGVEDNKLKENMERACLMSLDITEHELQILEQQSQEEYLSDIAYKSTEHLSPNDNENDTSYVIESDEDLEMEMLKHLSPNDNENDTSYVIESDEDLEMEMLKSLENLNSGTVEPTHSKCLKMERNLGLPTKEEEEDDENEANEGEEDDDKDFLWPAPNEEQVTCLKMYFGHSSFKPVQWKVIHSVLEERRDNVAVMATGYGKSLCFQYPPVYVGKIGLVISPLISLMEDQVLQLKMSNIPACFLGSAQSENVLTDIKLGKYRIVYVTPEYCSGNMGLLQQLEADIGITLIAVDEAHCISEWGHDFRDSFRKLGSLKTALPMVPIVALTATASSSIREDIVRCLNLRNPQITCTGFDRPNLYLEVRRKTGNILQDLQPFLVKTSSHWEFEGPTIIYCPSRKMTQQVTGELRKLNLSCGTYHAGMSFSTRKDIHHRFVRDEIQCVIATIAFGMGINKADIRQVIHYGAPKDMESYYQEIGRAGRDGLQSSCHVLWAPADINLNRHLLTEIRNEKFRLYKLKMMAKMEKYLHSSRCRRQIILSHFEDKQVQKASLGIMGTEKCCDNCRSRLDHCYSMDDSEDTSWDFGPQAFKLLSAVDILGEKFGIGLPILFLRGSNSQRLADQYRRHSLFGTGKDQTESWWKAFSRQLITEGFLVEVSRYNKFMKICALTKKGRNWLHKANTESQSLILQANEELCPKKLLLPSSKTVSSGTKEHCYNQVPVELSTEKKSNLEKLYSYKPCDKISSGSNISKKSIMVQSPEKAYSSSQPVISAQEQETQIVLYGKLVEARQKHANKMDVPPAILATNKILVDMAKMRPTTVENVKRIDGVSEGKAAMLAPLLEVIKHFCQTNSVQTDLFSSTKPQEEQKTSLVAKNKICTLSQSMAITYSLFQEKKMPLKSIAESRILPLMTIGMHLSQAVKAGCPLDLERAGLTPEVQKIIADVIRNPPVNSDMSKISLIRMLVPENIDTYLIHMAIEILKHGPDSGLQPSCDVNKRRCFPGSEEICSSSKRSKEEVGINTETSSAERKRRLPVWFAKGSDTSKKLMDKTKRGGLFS
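Screening of the MLSMR collection measured strand separation of a quenched forked DNA duplex (100 nM) by 20 nM WRN with 2 mM ATP, all final. Compounds were preincubated with enzyme 15 min at room temperature.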
Pol eta inh-1: blocks human DNA polymerase eta activity; recombinant Pol eta, fluorescent DNA replication assay; Q9Y253; AID 588591; actives 1.2% (n = 390,000); Potency, µM (titrated, usually from 114 µM), for the others: at the top dose activity change, negative = inhibition, most hits filed as inhibitors; further: potency means the concentration at half of the fitted maximal effect; on the % scale 0 is the no-effect control and ±100 the full control effect
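Pol eta (10 nM) was preincubated with compounds for 15 min at room temperature, after which fluorescent replication substrate (50 nM final) was added to start the reaction. Fluorescence was read kinetically at 0 and 10 min.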
PI5P4Ka inh: PI5P4K alpha (human) kinase inhibition; P48426; PI5P4Kalpha enzyme, ADP-Glo luminescence, 60 min; hits give low values; max response, %; actives 1.2% (n = 330,000); active means max response of -50% or lower; inconclusive means between -30% and -50%; inactive means -30% or higher; further: value at the top dose of about 77 µM; on the % scale 0 is the no-effect control and ±100 the full control effect
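Reactions run in 0.038 M HEPES pH 7.4, 0.28 mM EGTA, 0.1% CHAPS and 5% DMSO, with PI5P4Kalpha, substrate, compound and 5 microM ATP final, one hour at room temperature. Readout is ADP-Glo luminescence.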
Pol kappa inh: inhibitors of human DNA polymerase kappa; Potency, µM (highest dose often 107 µM), inactives show at the highest dose activity, negative = inhibition, actives largely listed as inhibitors; purified Pol kappa, fluorescent DNA synthesis assay, 10 min; AID 588579; actives 0.53% (n = 400,000); further: potency means the concentration at half of the fitted maximal effect; on the % scale 0 is the no-effect control and ±100 the full control effect
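Fluorescent qHTS in 1536-well format: enzyme (10 nM) and compound sat 15 min at room temperature before 50 nM substrate (final) was added. Signal taken at 0 and 10 min; no-enzyme buffer wells were negative controls.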
Pol beta inh-1: DNA polymerase beta (human) inhibition; P06746; Pol beta primer extension/strand displacement, fluorescence kinetic; Potency, µM (top dose mostly 114 µM), for the others: at the highest dose activity change, negative = inhibition, usual class: inhibitors; actives 1.3% (n = 340,000); AID 485314; further: potency means the concentration at half of the fitted maximal effect; on the % scale 0 is the no-effect control and ±100 the full control effect
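Preincubation: enzyme (10 nM) with compound, 15 min, RT. Reaction: substrate added to 50 nM final. Reads: 0 and 10 min. Analysis: normalized, Hill fit.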
Pol beta inh-2: Validate hits inhibiting human DNA polymerase beta | Potency, µM, usual class: inhibitors | Pol beta primer extension/strand displacement, fluorescence kinetic | actives 87% (n = 250) | shares compounds with Pol beta inh-1; calls by dose curve; further: potency means the concentration at half of the fitted maximal effect
Klenow inh: counter-screen for DNA polymerase beta inhibitors: Klenow fragment inhibition. shares compounds with Pol beta inh-1. Klenow exo- polymerase counter-screen, fluorescent DNA substrate. 250 tested, under 10 active. activity change, negative = inhibition, % at 57.1 µM. AID 540300
HIV RT counter: counter-screen for DNA polymerase beta inhibitors: HIV-1 RT inhibition; activity % (negative = inhibition, positive = activation), % at 57.1 µM; shares compounds with Pol beta inh-1; HIV-1 RT polymerase activity, counter-screen; 250 tested, under 10 active
POLB inh gel: DNA polymerase beta inhibition, radiolabeled validation; radiolabeled primer extension gel assay, phosphorimager; AID 540325; actives 91% (n = 110); shares compounds with Pol beta inh-1; inhibition, % at 10 µM;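 active means inhibition at 10 µM of 30% or more; inconclusive means no clear call, values can overlap the other calls; inactive means inhibition at 10 µM under 30%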
TbPGK inh: TbPGK inhibition, hit validation; shares compounds with Pol kappa inh; TbPGK coupled GAPDH assay, Kinase-Glo luminescence; Potency, µM (top dose mostly 57.5 µM), inactives show top-dose activity change, negative = inhibition, hits mostly inhibitors; actives 79% (n = 500); AID 686980; further: potency means the concentration at half of the fitted maximal effect; on the % scale 0 is the no-effect control and ±100 the full control effect; nearly all actives have a fitted effect of over 65% in size
POLI cherry-pick: Human Pol iota inhibitor confirmatory assay. AID 720496. actives 77% (n = 1,500). shares compounds with Pol kappa inh. Potency, µM, usual class: inhibitors. Pol iota primer extension, TAMRA/BHQ fluorescence; further: potency means the concentration at half of the fitted maximal effect
Pol eta inh-2: Pol eta (human) inhibition, cherry-pick confirmation; shares compounds with Pol eta inh-1; Pol eta primer extension, TAMRA/BHQ fluorescence, 10 min; Potency, µM, usual class: inhibitors; actives 64% (n = 2,600); AID 720502; further: potency means the concentration at half of the fitted maximal effect
ADP-Glo interf: interferes with ADP-Glo detection without enzyme present; shares compounds with PI5P4Ka inh; ADP-Glo detection counter-screen, luciferase luminescence, no enzyme; Potency, µM (series often up to 76.9 µM), for the others: at the top dose activity change, negative = inhibition, most hits filed as inhibitors; AID 743285; 1,100 tested, under 10 active
Starred values were filed as active, the others as inactive; ? = inconclusive; . = not tested or not shown; [ ] = remark or other dose. Only some compounds are listed: those with a hit (about 2.8% of all), similar ones and a draw of the others. Unless noted, the call rests on the fitted dose curve; in most records, active means well fitted curve in the direction sought with a large enough effect; inconclusive means small, poorly fitted or top-dose-only effect, or another doubt; inactive means no such curve, though single readings can be large; an effect the other way counts as inactive or inconclusive.

SMILES	POLI inh	WRN helicase inh	Pol eta inh-1	PI5P4Ka inh	Pol kappa inh	Pol beta inh-1	TbPGK inh	others
O=c1c(=O)n(O)c2ccccc2n1O	-25.8%	3.0%	-6.4%	.	0.5%	8.7%	.	POLI cherry-pick=?
C=CCn1c(=O)[nH]c2cc(C(=O)N3CCN(c4ccc(C(C)=O)cc4)CC3)ccc2c1=O	?	?	?	.	?	35.5µM*	.	POLI cherry-pick=47.4*
O=C(/C=C/Nc1ccccc1Br)c1ccccn1	1.7%	-3.6%	-14.7%	-3.5	-5.0%	5.0%	?
O=C(COc1ccc(Cl)cc1Cl)Nc1ccccn1	-12.6%[58.9 µM]	3.8%	0.6%	.	-6.4%	1.7%	18.3µM*
COC(=O)C1=C(C)N(Cc2ccc(C)cc2)C(=O)/C1=C\c1ccc(O)c(OC)c1	1.7%	-22.2%[57.1 µM]	-18.0%	1.1	-15.0%	8.4%	.
O=c1c2c3c(sc2[nH]c(=S)n1Cc1ccco1)CCC3	17.8µM*	?	20µM*	-58.6*	?	8.91µM*	.	Pol beta inh-2=15.8*;Klenow inh=-12.0;HIV RT counter=-2.8;POLI cherry-pick=42.3*;Pol eta inh-2=42.6*;ADP-Glo interf=-7.8%
COc1ccc(-c2ccc(F)cc2)cc1C1C2C=CCC(C)C2C(=O)N1Cc1ccccc1 (stereo unspecified)	11.2%	.	.	.	-8.9%	.	.
O=C(Nc1ccc(C(=O)N2CCCC2)cc1)c1ccccc1F	-6.1%	6.4%	-5.3%	.	-7.7%	-11.0%	20.6µM*
Cc1cccc(NC(=O)CN2C(=O)N/C(=C\c3ccc(-c4cccc(C(=O)O)c4)o3)C2=O)c1	?	?	?	?	?	?	.	POLI cherry-pick=67*;Pol eta inh-2=26.9*
COc1ccccc1CNC(=O)C1CCN(c2nc3ccc(Cl)cc3[nH]2)CC1	33.0%	.	-16.7%	.	0.5%[60.1 µM]	12.3%	.
CCOc1ccc(NC(=O)c2ccc3nc(C(C)C)oc3c2)cc1	32.9%	.	-7.9%	.	-14.4%[60.1 µM]	3.6%	.
COc1ccc2cc(C#N)c(SCC(=O)N3CCCC3)nc2c1	16.8%	8.9%	-0.2%	2.4	-0.3%	16.2%	.
CC(=O)c1cccc(NC(=O)CCc2nnc3ccc(NCc4ccco4)nn23)c1	6.2%	-15.0%[11.6 µM]	?	-19.4	0.2%	?	.	POLI cherry-pick=?
O=C(N/N=C/c1cccc([N+](=O)[O-])c1)c1cc2c(ccc3ccccc32)o1	?	-8.5%	?	-27.1	0.0%	19.9%	.	POLI cherry-pick=47.4*
Cc1ccccc1N=CC1=C(O)c2ccccc2C1=O	9.2%	-28.4%	-10.0%	-26.5	-4.0%	8.7%	10.3µM*
Cn1c(=O)c2c(n3ncnc13)NC(=O)CC2c1cccc(F)c1 (stereo unspecified)	-2.3%	.	3.8%	.	-10.3%	-2.2%	.
Cc1ccc(CN2C(=O)N/C(=C\c3cccn3-c3cccc(C(=O)O)c3)C2=O)cc1	14.1µM*	31.6µM*	8.91µM*	?	50.1µM*	8.91µM*	.	POLI cherry-pick=21.2*;Pol eta inh-2=26.9*
O=C1CC(=O)N(Cc2ccco2)C(=S)N1	?	10µM*	3.16µM*	?	3.16µM*	7.94µM*	-96.8%
CCOc1ccc(-c2nc(SCC(=O)Nc3cc(F)ccc3F)n3[nH]c(=O)cc3n2)cc1	-0.2%	.	-5.8%	.	14.6%	4.47µM*	5.8µM*
Cc1ccc(S(=O)(=O)C(CNC(=O)COc2ccccc2)c2cccs2)cc1 (stereo unspecified)	1.1%	.	-14.0%	.	-7.3%[60.1 µM]	12.6µM*	?
Cc1ccc(NC(=O)CN2C(=O)N/C(=C/c3ccccc3OCc3cccc(C(=O)O)c3)C2=O)cc1	20µM*	50.1µM*	25.1µM*	-29.5	?	35.5µM*	16.3µM*	POLI cherry-pick=42.3*;Pol eta inh-2=?
CCOc1ccc(CCNC(=O)c2cc3cc4ccc(OC)cc4nc3s2)cc1OCC	23.7%	.	-15.1%	.	13.8%	0.6%	.
Cc1nnc(-c2cnn(C)c2N)n1Cc1cccc(Cl)c1	26.7%	0.1%	-9.8%	-1.5	0.1%	3.0%	.
O=C(Cc1cccs1)Nc1nnc(SCc2cccc3ccccc23)s1	22.4µM*	-7.7%[11.6 µM]	?	-52.9*	50.1µM*	8.91µM*	.	Pol beta inh-2=28.2*;Klenow inh=-17.7;HIV RT counter=24.1;POLB inh gel=71.0*;ADP-Glo interf=-0.6%
O=C(O)c1cccc(-n2cccc2/C=C2\NC(=O)N(Cc3ccc(F)cc3)C2=O)c1	22.4µM*	?	20µM*	?	79.4µM*	11.2µM*	.	POLI cherry-pick=67*;Pol eta inh-2=30.1*
SMILES	POLI inh	WRN helicase inh	Pol eta inh-1	PI5P4Ka inh	Pol kappa inh	Pol beta inh-1	TbPGK inh	others
O=C(CS(=O)(=O)c1nc(-c2ccc(Cl)cc2)cn1-c1ccccc1)Nc1cccc(Cl)c1	?	.	-15.3%	.	-17.1%	3.6%	.
O=C(O)c1cc(O)c2c(c1)[C@H]([C@H]1c3cc(C(=O)O)cc(O)c3C(=O)c3c(O[C@@H]4O[C@H](CO)[C@@H](O)[C@H](O)[C@H]4O)cccc31)c1cccc(OC3O[C@H](CO)[C@@H](O)[C@H](O)[C@H]3O)c1C2=O (stereo partly specified)	-82.6%	3.98µM*	-99.1%	-78.6*	0.708µM*	.	2.91µM*
O=[N+]([O-])c1ccc(Cl)c(S(=O)(=O)/N=C(/Nc2cccnc2)c2ccccc2)c1	104.5%	?	0.7%	-5.6	-13.7%	.	.
CC(=O)n1cc(/C=N/NC(=O)c2ccc([N+](=O)[O-])cc2)c2ccccc21	-20.2%	-9.8%	?	-12.8	-12.7%	?	.
Cc1ccc(SCC(=O)N/N=C/c2ccco2)cc1	135.3%	-29.8%	-0.2%	-5.6	-4.6%	33.7%	.
Nc1ccc(N2CCCCC2)c2nonc12	?	?	35.5µM*	-13.8	-6.2%	8.5%	.	POLI cherry-pick=?
Cc1cccc(/C(N)=N/OC(=O)c2cccs2)c1	7.5%	-0.7%	-12.4%	?	-8.0%	0.8%	16.3µM*
CCOc1ccc(NS(=O)(=O)c2ccc3[nH]cc(C(=O)NC4CCCC4)c(=O)c3c2)cc1	?	.	-5.2%	.	-32.9%	?	.
